Whole data set: some 18,000 sequences, median “TetR repression strength (sort-seq, GFP reporter)” near 0.23, cut for the highest 2% near 0.68. This is one part of a sample in which the highest values are shown more often than they occur.

Sequence of TetR (class B, Tn10) (P04483 whole entry): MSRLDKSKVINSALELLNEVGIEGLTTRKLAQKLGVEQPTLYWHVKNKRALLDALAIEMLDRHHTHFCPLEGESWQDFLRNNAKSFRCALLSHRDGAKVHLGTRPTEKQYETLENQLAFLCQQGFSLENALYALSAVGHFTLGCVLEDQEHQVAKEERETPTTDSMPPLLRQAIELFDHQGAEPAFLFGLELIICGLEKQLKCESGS

The test has as its target TetR (class B, Tn10) (UniProt P04483). Briefly: TetR repression strength (sort-seq, GFP reporter) (relative to tetO2 = 1); higher = stronger repression. To be noted: E. coli. The essentials:
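Repression strength is the top bin index plus one minus the read-weighted mean bin, relative to the unaltered operator's value. A low-copy library in E. coli SIG10-MAX randomized eight operator positions between a constitutive promoter and sfGFP, with TetR expressed constitutively; cells grew 5 h at 37 °C in LB with 50 µg/mL chloramphenicol and 10^6 were FACS-sorted into 13 bins that were each Illumina-sequenced. Three independent transformations were averaged, keeping only members with ≥30 reads in all replicates and CV ≤0.5.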
The sequence TCCCGGAGAGTTAATGAGA registered a TetR repression strength of 0.225.

The sequence TCCCGGCGAGTAGACGAGA returned a TetR repression strength of 1.03.

For TCCCTGGCAGTTCATGAGA, the TetR repression strength stood at 0.199.

In the case of TCCCCCCGAGTGCTGGAGA, the TetR repression strength came to 0.344.

Take TCCCTTTTAGTGAATGAGA: the TetR repression strength turned out to be 0.889.

Take TCCCGCTTAGTTACGGAGA: the TetR repression strength turned out to be 1.2.

Turning to TCCCTTCGAGTGATTGAGA, the TetR repression strength was determined as 0.73.

As to TCCCTAGCAGTGGTGGAGA, the TetR repression strength amounted to 0.27.

For TCCCCAGCAGTGAGTGAGA, the TetR repression strength was found to be 0.167.

For the sequence TCCCTTATAGTGCCTGAGA, the TetR repression strength came out at 0.162.

Take TCCCAATCAGTTTAAGAGA: the TetR repression strength is 0.368.

In turn, TCCCTCCCAGTGGAAGAGA yielded a TetR repression strength of 0.491.

Sequence TCCCGCAGAGTGTAGGAGA gave a TetR repression strength of 0.191.

In the case of TCCCCACCAGTGGCGGAGA, the TetR repression strength turned out to be 0.231.

Regarding TCCCTTTTAGTGTATGAGA, the TetR repression strength turned out to be 0.271.

For TCCCTAGGAGTAACGGAGA, the TetR repression strength stood at 0.183.

Regarding TCCCTGTTAGTGCCAGAGA, the TetR repression strength was 0.193.

On to TCCCTTAGAGTGGTAGAGA, for which the TetR repression strength was found to be 0.695.

Consider TCCCTATAAGTCAGTGAGA, for which the TetR repression strength was determined as 0.427.

In the case of TCCCGGGCAGTGCCTGAGA, the TetR repression strength worked out at 0.283.

TCCCTGTTAGTTGTAGAGA displayed a TetR repression strength of 0.271.

Sequence TCCCGGTAAGTGAAGGAGA returned a TetR repression strength of 0.14.

TCCCCTCAAGTTAGGGAGA returned a TetR repression strength of 0.304.

TCCCAGGTAGTCGGCGAGA had a TetR repression strength of 0.113.

The sequence TCCCACTCAGTGAGGGAGA came in with a TetR repression strength of 0.255.

TCCCTATGAGTTCGAGAGA had a TetR repression strength of 0.195.

TCCCCTTGAGTTACCGAGA: the TetR repression strength stood at 0.307.

The sequence TCCCGGGTAGTTCGAGAGA gave a TetR repression strength of 0.289.

TCCCCAGTAGTAGTGGAGA: the TetR repression strength amounted to 0.246.

Take TCCCGAGCAGTGAGTGAGA: the TetR repression strength was 0.507.

For the sequence TCCCGGATAGTACTAGAGA, the TetR repression strength stood at 0.291.

As to TCCCGTGGAGTAGCAGAGA, the TetR repression strength was determined as 0.169.

In turn, TCCCCATTAGTACGTGAGA returned a TetR repression strength of 0.214.

In turn, TCCCGTCGAGTAGGGGAGA had a TetR repression strength of 0.127.

With TCCCGACGAGTAGCAGAGA, the TetR repression strength was 0.486.

TCCCGCATAGTTATTGAGA registered a TetR repression strength of 0.197.

Consider TCCCGATGAGTTAATGAGA, for which the TetR repression strength worked out at 0.196.

For TCCCTTTTAGTTATAGAGA, the TetR repression strength is 0.231.

The sequence TCCCCACCAGTCAATGAGA had a TetR repression strength of 0.315.

In turn, TCCCGGTAAGTGGCTGAGA had a TetR repression strength of 1.11.

The sequence TCCCTAACAGTGATGGAGA came in with a TetR repression strength of 0.278.

TCCCTATCAGTGATTGAGA returned a TetR repression strength of 0.939.

TCCCGGCTAGTGTGGGAGA gave a TetR repression strength of 0.221.

TCCCTATCAGTGTTAGAGA had a TetR repression strength of 0.974.

Regarding TCCCTGCTAGTGAAGGAGA, the TetR repression strength worked out at 0.649.

In turn, TCCCGGCTAGTTAGCGAGA gave a TetR repression strength of 0.485.

The sequence TCCCTCTCAGTCAGAGAGA gave a TetR repression strength of 0.423.

Take TCCCGGTGAGTCAAAGAGA: the TetR repression strength was determined as 0.338.

In turn, TCCCGTACAGTTGATGAGA gave a TetR repression strength of 0.2.

The sequence TCCCACACAGTCGGAGAGA yielded a TetR repression strength of 0.333.

For TCCCCACCAGTGTCAGAGA, the TetR repression strength worked out at 0.334.

Take TCCCTCTCAGTTATAGAGA: the TetR repression strength came out at 0.716.

For TCCCAGCGAGTGACCGAGA, the TetR repression strength was 0.694.

The sequence TCCCTATGAGTGTCAGAGA showed a TetR repression strength of 0.238.

As to TCCCCGTCAGTGTGCGAGA, the TetR repression strength stood at 0.333.

In turn, TCCCGGTTAGTTACGGAGA had a TetR repression strength of 0.211.

For TCCCTATTAGTTGGGGAGA, the TetR repression strength came out at 0.483.

TCCCGTGGAGTGTTGGAGA showed a TetR repression strength of 0.325.

With TCCCTCTCAGTGTGGGAGA, the TetR repression strength came to 0.234.

With TCCCTGCTAGTGATCGAGA, the TetR repression strength came out at 0.745.

Turning to TCCCACATAGTAAGTGAGA, the TetR repression strength was 0.207.

In turn, TCCCCCTAAGTGATAGAGA showed a TetR repression strength of 0.442.

Sequence TCCCAATCAGTGGTAGAGA came in with a TetR repression strength of 0.521.

TCCCGAGCAGTGACAGAGA came in with a TetR repression strength of 0.736.

Take TCCCGTACAGTGTTAGAGA: the TetR repression strength was 0.284.

Take TCCCAACAAGTCGCAGAGA: the TetR repression strength was 0.281.

Consider TCCCTGCTAGTGGAGGAGA, for which the TetR repression strength turned out to be 1.14.

In the case of TCCCGAGTAGTGAGGGAGA, the TetR repression strength was 0.242.

As for TCCCAATCAGTGATAGAGA, the TetR repression strength is 0.785.

For the sequence TCCCGGGAAGTCTGGGAGA, the TetR repression strength worked out at 1.24.

For the sequence TCCCAATAAGTGATTGAGA, the TetR repression strength turned out to be 0.408.

The sequence TCCCTATCAGTGGCAGAGA returned a TetR repression strength of 0.771.

Sequence TCCCCCGCAGTCCCTGAGA displayed a TetR repression strength of 0.333.

TCCCTACTAGTTACAGAGA came in with a TetR repression strength of 0.0592.

Take TCCCAGCGAGTTAGAGAGA: the TetR repression strength came out at 0.815.

As to TCCCTCATAGTGGGTGAGA, the TetR repression strength is 0.0921.

The sequence TCCCAACTAGTCCTGGAGA showed a TetR repression strength of 0.278.

Turning to TCCCAGTAAGTATCGGAGA, the TetR repression strength is 0.221.

Consider TCCCGGTAAGTGATGGAGA, for which the TetR repression strength amounted to 0.338.

In turn, TCCCTTCTAGTTGCTGAGA yielded a TetR repression strength of 0.73.

With TCCCAGGGAGTGGAAGAGA, the TetR repression strength was found to be 0.235.

TCCCGCTCAGTGTCAGAGA registered a TetR repression strength of 0.244.

As for TCCCAGAGAGTGGAAGAGA, the TetR repression strength was 0.148.

With TCCCTCCTAGTCTCCGAGA, the TetR repression strength amounted to 0.394.

TCCCTTTCAGTTATAGAGA displayed a TetR repression strength of 0.649.

Turning to TCCCACGGAGTCACCGAGA, the TetR repression strength was found to be 0.205.

TCCCAGCTAGTTTCTGAGA returned a TetR repression strength of 0.207.

Regarding TCCCTTCCAGTTCACGAGA, the TetR repression strength amounted to 0.325.

TCCCGAGTAGTGTGTGAGA: the TetR repression strength was 0.28.

Consider TCCCATGCAGTGCACGAGA, for which the TetR repression strength was found to be 0.17.

TCCCTCCGAGTAGGCGAGA registered a TetR repression strength of 0.745.

For TCCCTATCAGTCGTAGAGA, the TetR repression strength came to 0.557.

On to TCCCTGCGAGTATTTGAGA, for which the TetR repression strength came out at 0.391.

Turning to TCCCATCGAGTCTGAGAGA, the TetR repression strength came to 0.218.

TCCCCGGGAGTTATGGAGA: the TetR repression strength was 0.274.

The sequence TCCCGGGAAGTTGTGGAGA registered a TetR repression strength of 1.1.

Take TCCCGGACAGTAACGGAGA: the TetR repression strength was 0.312.

Turning to TCCCATGGAGTGTTAGAGA, the TetR repression strength is 0.246.

Sequence TCCCCGTCAGTAGGCGAGA gave a TetR repression strength of 0.243.

TCCCGGTCAGTCACCGAGA displayed a TetR repression strength of 0.669.

Consider TCCCTTGGAGTCGGGGAGA, for which the TetR repression strength was 0.319.

TCCCTTACAGTGCGTGAGA gave a TetR repression strength of 0.183.

TCCCGGTTAGTATGCGAGA: the TetR repression strength came out at 0.19.

For the sequence TCCCGAGGAGTTAACGAGA, the TetR repression strength turned out to be 0.535.

Consider TCCCGGAGAGTCCTTGAGA, for which the TetR repression strength is 0.295.

Sequence TCCCTAGGAGTACGCGAGA gave a TetR repression strength of 0.226.

Consider TCCCATGGAGTTTGGGAGA, for which the TetR repression strength is 0.201.

TCCCTATGAGTGTGGGAGA returned a TetR repression strength of 0.223.

Sequence TCCCTATCAGTGTTTGAGA gave a TetR repression strength of 0.767.

The sequence TCCCTCTCAGTTGTTGAGA yielded a TetR repression strength of 0.357.

TCCCTAACAGTGTTCGAGA had a TetR repression strength of 0.305.

As to TCCCTCACAGTGTGGGAGA, the TetR repression strength is 1.22.

Sequence TCCCGTCGAGTTTGTGAGA returned a TetR repression strength of 0.772.

As to TCCCTAAGAGTCCTCGAGA, the TetR repression strength turned out to be 0.353.

In turn, TCCCGGAGAGTTACAGAGA gave a TetR repression strength of 0.245.

In turn, TCCCTACTAGTACGGGAGA came in with a TetR repression strength of 0.394.

The sequence TCCCCGTAAGTGCAGGAGA returned a TetR repression strength of 0.21.

The sequence TCCCAGGGAGTGTTAGAGA showed a TetR repression strength of 0.263.

Sequence TCCCTATCAGTGGGCGAGA had a TetR repression strength of 0.541.

TCCCTGATAGTTTGAGAGA had a TetR repression strength of 0.382.

TCCCGGTCAGTGATCGAGA registered a TetR repression strength of 0.684.

TCCCTATCAGTTGTTGAGA showed a TetR repression strength of 0.441.

For the sequence TCCCTTTGAGTGCATGAGA, the TetR repression strength was 0.403.

TCCCATCTAGTTGGCGAGA displayed a TetR repression strength of 0.829.

As for TCCCTTTAAGTTCTCGAGA, the TetR repression strength is 0.271.

The sequence TCCCATAAAGTTCATGAGA had a TetR repression strength of 0.36.

The sequence TCCCATTCAGTGATCGAGA gave a TetR repression strength of 0.731.

For the sequence TCCCTTAAAGTACTCGAGA, the TetR repression strength was 1.16.

As for TCCCCTTGAGTGTAAGAGA, the TetR repression strength is 0.558.

Take TCCCACATAGTATGTGAGA: the TetR repression strength was found to be 1.23.

The sequence TCCCCCAGAGTCGACGAGA gave a TetR repression strength of 0.84.

TCCCTTGCAGTACATGAGA returned a TetR repression strength of 0.298.

In turn, TCCCTGGTAGTCGAAGAGA showed a TetR repression strength of 0.187.

For TCCCTTTGAGTAAGGGAGA, the TetR repression strength was 0.152.

TCCCTATTAGTGTGTGAGA registered a TetR repression strength of 0.219.

For the sequence TCCCAATGAGTAGGGGAGA, the TetR repression strength was 0.0811.

In the case of TCCCATTCAGTCAATGAGA, the TetR repression strength was 0.457.

With TCCCTCAGAGTGGACGAGA, the TetR repression strength is 0.314.

Regarding TCCCTAGTAGTAAGCGAGA, the TetR repression strength turned out to be 0.136.

In turn, TCCCTTCTAGTTACTGAGA came in with a TetR repression strength of 0.464.

The record behind these values is a collection of fitness landscapes (doi:10.1038/s41467-024-54723-y).
